Data taken from PubChem BioAssay (Tox21).
Values joined by “and” are separate entries in the source; they are usually repeats but may differ in a detail not shown here. Identical values can stand only once. Records with an inconclusive call do not appear. More than one record can exist for a structure, and the calls need not agree. Active and inactive are the calls of the source. Unless noted, calls come from the whole dose curve; as a rule, active = well fitted curve in the direction sought with a large enough effect in the repeat runs; inconclusive = weak or mixed curves; inactive = no such curve, though single readings can be large; an effect the other way counts as inactive or inconclusive.

What was measured:
[1] = molecular target: Thyrotropin receptor (Homo sapiens) (UniProt P16473); assay: qHTS assay to identify small molecule agonists of the thyroid stimulating hormone receptor (TSHR) signaling pathway (AID 1224843; calls by dose curve; note: nearly all actives have a fitted effect of over 45% in size)
Summary of the method: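 Cell line HEK293 with TSHR; density 800/well. Exposure 30 min RT. Readout HTRF cAMP (cAMP-d2/anti-cAMP-cryptate), 1 h RT before reading.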

[2] = qHTS assay to identify small molecule agonists of the hypoxia (HIF-1) signaling pathway - cell viability counter screen (AID 1224844; calls by dose curve; note: nearly all actives have a fitted effect of over 50% in size)
Summary of the method: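 Tox21 10K compounds were added to HRE-bla ME-180 cells (0.5% dialyzed FBS) and incubated 17 hrs at 37C; ATP-based CellTiter-Glo luminescence then reported cell viability in the same wells.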

[3] = qHTS assay to identify small molecule agonists of the hypoxia (HIF-1) signaling pathway (AID 1224846; active = well fitted activation curve with a large enough effect in the signal ratio in the repeat runs, not every such curve was filed as active; the % refers to the signal ratio)
Summary of the method: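 Steps: seed ME-180 HRE-bla cells (2,000/well, 0.5% dialyzed FBS); incubate 5 hrs at 37C; pin-transfer compounds or DMSO; incubate 17 hrs; add LiveBLAzer B/G substrate CCF4-AM; measure reporter activation by FRET.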

[4] = qHTS assay to identify small molecule agonists of H2AX - cell viability counter screen (AID 1224847; calls by dose curve; note: nearly all actives have a fitted effect of over 30% in size; note: potency is the fitted concentration of half-maximal effect)
Summary of the method: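 Compounds tested at 15 concentrations were incubated 3 hr at 37C with wild-type CHO-K1 cells; cellular ATP-based luminescence (CellTiter-Glo) indicated viability.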

[5] = qHTS assay to identify small molecule antagonists of the estrogen related receptor (ERR) signaling pathway from Tox21 library (AID 1224848); note: nearly all actives have a fitted effect of over 50% in size
Summary of the method: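 Screening used an ERR reporter line supplied by NTP, exposed for 18 h at 37 C to library compounds delivered in DMSO. Signal was luciferase luminescence developed with ONE-Glo at room temperature for 30 min.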

[6] = qHTS assay to identify small molecule agonists of the estrogen related receptor (ERR) signaling pathway from Tox21 library (AID 1224849; calls by dose curve; note: nearly all actives have a fitted effect of over 15% in size); details: ERR reporter cell line, ONE-Glo luciferase, 18 h
Summary of the method: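 Agonist signal is luciferase luminescence from an ERR reporter cell line treated 18 h at 37 C with DMSO-dissolved compounds, read 30 min after ONE-Glo addition at room temperature.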

[7] = qHTS RealTime-Glo MT Cell Viability Assay in HepG2 cells - 24 hour (AID 1224867); note: nearly all actives have a fitted effect of over 50% in size
Summary of the method: (§1)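 HepG2 cells (600/well) were dispensed with RealTime-Glo reagents, incubated 5 h at 37 °C, then treated with compounds in DMSO for up to 40 h. Nonlytic NanoLuc luminescence reflecting viable cells was read at each stated time point.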

[8] = qHTS RealTime-Glo MT Cell Viability Assay in HEK293 cells - 32 hour (AID 1224868); note: nearly all actives have a fitted effect of over 50% in size; note: potency is the fitted concentration of half-maximal effect
Summary of the method: (§2)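 HEK293 cells seeded with NanoLuc/prosubstrate reagent, rested 5 h at 37 C, then dosed and kept at 37 C up to 40 h. Nonlytic real-time luminescence from viable cells read at 0, 8, 16, 24, 32 and 40 h.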

[9] = A CellTox Green Cytotoxicity Assay to monitor cytotoxicity in HEK293 cells - 0 hour (AID 1224869); note: nearly all actives have a fitted effect of over 50% in size
Summary of the method: (§3)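 Cytotoxicity was tracked continuously in HEK293 cells by a DNA-binding dye excluded from viable cells. Compounds were transferred in DMSO 5 h after seeding; fluorescence was recorded at intervals up to 40 h.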

[10] = qHTS RealTime-Glo MT Cell Viability Assay in HepG2 cells - 40 hour (AID 1224870); note: nearly all actives have a fitted effect of over 50% in size
Summary of the method: (§4)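 HepG2 cells mixed with RealTime-Glo MT reagents (NanoLuc plus cell-permeant prosubstrate) were seeded at 600 cells/well, incubated 5 h at 37 C/5% CO2, then pinned with compounds in DMSO; nonlytic luminescence tracked viability during 40 h treatment.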

[11] = A CellTox Green Cytotoxicity Assay to monitor cytotoxicity in HEK293 cells - 40 hour (AID 1224871); note: nearly all actives have a fitted effect of over 45% in size; note: potency is the fitted concentration of half-maximal effect
Summary of the method: as §3

[12] = qHTS RealTime-Glo MT Cell Viability Assay in HEK293 cells - 16 hour (AID 1224872)
Summary of the method: as §2

[13] = qHTS RealTime-Glo MT Cell Viability Assay in HepG2 cells - 8 hour (AID 1224873); note: nearly all actives have a fitted effect of over 55% in size
Summary of the method: as §4

[14] = qHTS RealTime-Glo MT Cell Viability Assay in HEK293 cells - 40 hour (AID 1224874); details: RealTime-Glo luminescence; max response: stronger effect = lower value; note: nearly all actives have a fitted effect of over 50% in size; note: potency is the fitted concentration of half-maximal effect
Summary of the method: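 Nonlytic bioluminescent viability monitoring. HEK293 at 600 cells/well with reagent; 5 h settle; compound transfer by pintool; plates held at 37 C and read at set time points.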

[15] = A CellTox Green Cytotoxicity Assay to monitor cytotoxicity in HEK293 cells - 24 hour (AID 1224875); note: nearly all actives have a fitted effect of over 45% in size
Summary of the method: as §3

[16] = A CellTox Green Cytotoxicity Assay to monitor cytotoxicity in HepG2 cells - 16 hour (AID 1224876); note: nearly all actives have a fitted effect of over 45% in size
Summary of the method: (§5)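 Real-time, homogeneous cytotoxicity readout: dead-cell DNA staining by CellTox Green in HepG2 monolayers, fluorescence measured at timed intervals up to 40 h of continuous compound exposure.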

[17] = qHTS RealTime-Glo MT Cell Viability Assay in HepG2 cells - 32 hour (AID 1224877); note: nearly all actives have a fitted effect of over 55% in size
Summary of the method: as §1

[18] = A CellTox Green Cytotoxicity Assay to monitor cytotoxicity in HepG2 cells - 24 hour (AID 1224878); note: nearly all actives have a fitted effect of over 45% in size
Summary of the method: as §5

[19] = A CellTox Green Cytotoxicity Assay to monitor cytotoxicity in HepG2 cells - 40 hour (AID 1224879); note: nearly all actives have a fitted effect of over 40% in size; note: potency is the fitted concentration of half-maximal effect
Summary of the method: as §5

[20] = qHTS assay to identify small molecule agonists of H2AX (AID 1224845; active = well fitted activation curve with a large enough effect in the signal ratio in the repeat runs, not every such curve was filed as active; the % refers to the signal ratio)
Summary of the method: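 Wild-type CHO-K1 cells plated overnight, then exposed 3 hr at 37C to compounds at 15 concentrations (0.76% DMSO). Lysed, then HTRF anti-pH2AX(S139)-cryptate/anti-H2AX-d2 detection after 24 hr at room temperature; emissions 665 and 620 nm.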
% is set by controls: 0 for no effect and ±100 for the full control effect.

Thyrotropin receptor (Homo sapiens), sequence (P16473 whole entry, looked up): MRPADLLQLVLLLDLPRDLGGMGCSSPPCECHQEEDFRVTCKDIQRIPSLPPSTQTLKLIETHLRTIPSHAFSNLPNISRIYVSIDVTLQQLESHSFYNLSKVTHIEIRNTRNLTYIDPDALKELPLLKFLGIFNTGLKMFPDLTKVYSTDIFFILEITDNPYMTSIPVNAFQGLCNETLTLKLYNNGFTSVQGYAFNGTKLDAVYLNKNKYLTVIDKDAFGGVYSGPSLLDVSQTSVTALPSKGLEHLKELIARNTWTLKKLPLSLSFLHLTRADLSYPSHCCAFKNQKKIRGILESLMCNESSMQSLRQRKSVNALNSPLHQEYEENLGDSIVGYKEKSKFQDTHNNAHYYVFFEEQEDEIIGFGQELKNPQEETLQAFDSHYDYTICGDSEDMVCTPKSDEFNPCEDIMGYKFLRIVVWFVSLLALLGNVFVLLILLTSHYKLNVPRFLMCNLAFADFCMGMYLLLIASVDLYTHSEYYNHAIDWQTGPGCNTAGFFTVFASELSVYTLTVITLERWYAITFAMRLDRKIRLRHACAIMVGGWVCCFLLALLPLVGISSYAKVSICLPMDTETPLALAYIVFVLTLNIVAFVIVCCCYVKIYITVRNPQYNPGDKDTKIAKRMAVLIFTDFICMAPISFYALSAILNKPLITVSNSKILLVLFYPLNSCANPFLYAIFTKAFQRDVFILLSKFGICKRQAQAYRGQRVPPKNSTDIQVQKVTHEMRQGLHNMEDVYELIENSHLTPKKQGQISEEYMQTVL

O=P1(NCCCl)OCCCN1CCCl (centres undefined)
inactive: Potency [1] | Potency [2] | outcome [3] | Potency [4] | Potency [5] | activity change, positive = activation ([6]; at 42.5 µM (top of the series)) -0.35% | activity change, positive = activation ([6]; at 92.4 µM (top of the series)) 5.99% and 1.11% | outcome [7] | Potency [8] | Potency [9] | outcome [10] | Potency [11] | outcome [12] | outcome [13] | max response [14] 0.555% and 9.01% and 5.36% | Potency [15] | Potency [16] | outcome [17] | Potency [18] | Potency [19]

O=[N+]([O-])c1ccc(Cl)cc1
inactive: Potency [1] | Potency [2] | Potency [20] | outcome [3] | Potency [4] | outcome [7] | Potency [8] | Potency [9] | outcome [10] | Potency [11] | outcome [12] | outcome [13] | max response [14] 4.49% and 2.44% | Potency [15] | Potency [16] | Potency [18] | Potency [19]

Nc1cc(Cl)cc(Cl)c1
inactive: Potency [1] | Potency [2] | Potency [20] | outcome [3] | Potency [4] | outcome [7] | Potency [8] | Potency [9] | Potency [11] | outcome [12] | outcome [13] | Potency [16] | outcome [17] | Potency [18] | Potency [19]

CCOC(=O)CC(SP(=O)(OC)OC)C(=O)OCC (centres undefined)
inactive: Potency [1] | Potency [2] | Potency [20] | outcome [3] | Potency [4] | outcome [7] | Potency [8] | Potency [9] | Potency [11] | outcome [12] | outcome [13] | Potency [16] | outcome [17] | Potency [18] | Potency [19]

Oc1ccc(Cl)cc1
inactive: Potency [1] | Potency [2] | Potency [20] | outcome [3] | Potency [4] | outcome [7] | Potency [8] | Potency [9] | Potency [11] | outcome [12] | outcome [13] | Potency [15] | Potency [16] | Potency [18] | Potency [19]

CCSC(=O)N1CCCCCC1
inactive: Potency [1] | Potency [2] | outcome [3] | Potency [4] | Potency [5] | activity change, positive = activation ([6]; at 92.4 µM (top of the series)) -10.2% and -0.0309% | outcome [7] | Potency [8] | Potency [9] | outcome [10] | Potency [11] | outcome [12] | outcome [13] | max response [14] 3.34% | Potency [16] | outcome [17] | Potency [18] | Potency [19]
active: Potency [14] 12 µM

Nc1nc(N)nc(NC2CC2)n1
inactive: Potency [1] | Potency [2] | outcome [3] | Potency [4] | Potency [5] | activity change, positive = activation ([6]; at 42.5 µM (top of the series)) 7.96% | activity change, positive = activation ([6]; at 92.4 µM (top of the series)) -4.5% and 0.923% | outcome [7] | Potency [8] | Potency [9] | outcome [10] | Potency [11] | outcome [12] | outcome [13] | Potency [16] | Potency [18] | Potency [19]

OCc1ccco1
inactive: Potency [1] | Potency [2] | Potency [20] | outcome [3] | Potency [4] | Potency [5] | activity change, positive = activation ([6]; at 92.4 µM (top of the series)) 4.84% | outcome [7] | Potency [8] | Potency [9] | outcome [10] | Potency [11] | outcome [12] | outcome [13] | max response [14] 1.99% and 6.54% | Potency [16] | outcome [17] | Potency [18] | Potency [19]

Nc1cccc(Cl)c1
inactive and 21.9 µM (active): Potency [8]
inactive: Potency [1] | Potency [2] | Potency [20] | outcome [3] | Potency [4] | Potency [5] | activity change, positive = activation ([6]; at 92.4 µM (top of the series)) 7.3% and -16.4% | outcome [7] | Potency [9] | Potency [11] | outcome [12] | outcome [13] | Potency [15] | Potency [16] | outcome [17] | Potency [18] | Potency [19]

COC(C)(C)CCCC(C)C/C=C/C(C)=C/C(=O)OC(C)C (centres undefined)
inactive: Potency [1] | Potency [2] | Potency [20] | outcome [3] | Potency [4] | Potency [5] | activity change, positive = activation ([6]; at 42.5 µM (top of the series)) 0.0177% | activity change, positive = activation ([6]; at 92.4 µM (top of the series)) -14.1% | outcome [7] | Potency [8] | Potency [9] | Potency [11] | outcome [12] | outcome [13] | max response [14] 0.0106% | Potency [16] | outcome [17] | Potency [18] | Potency [19]

C[C@]12CC[C@H](O)CC1=CC[C@@H]1[C@@H]2CC[C@]2(C)C(=O)CC[C@@H]12
inactive and 43.6 µM (active): Potency [11]
inactive: Potency [1] | Potency [2] | Potency [20] | outcome [7] | Potency [8] | Potency [9] | outcome [12] | outcome [13] | max response [14] -15.5% | Potency [15] | Potency [16] | outcome [17] | Potency [18]
89.8 µM (active) and inactive: Potency [4]
49 µM (active) and inactive: Potency [19]

CC[N+](=O)[O-]
inactive: Potency [1] | Potency [2] | Potency [20] | outcome [3] | Potency [4] | outcome [7] | Potency [8] | Potency [9] | Potency [11] | outcome [12] | outcome [13] | max response [14] 7.02% and 16.9% | Potency [15] | Potency [16] | Potency [18] | Potency [19]

CN(C)NC(=O)CCC(=O)O
4.6% (inactive) and 12.8% (active): activity change, positive = activation ([6]; at 92.4 µM (top of the series))
inactive: Potency [1] | Potency [2] | Potency [20] | outcome [3] | Potency [4] | Potency [5] | outcome [7] | Potency [8] | Potency [9] | Potency [11] | outcome [12] | outcome [13] | max response [14] 2.52% and 2.58% | Potency [16] | outcome [17] | Potency [18] | Potency [19]

Cc1ccc(N)cc1
14.9% (active) and 11.9% (inactive): activity change, positive = activation ([6]; at 92.4 µM (top of the series))
inactive: Potency [1] | Potency [2] | Potency [20] | outcome [3] | Potency [4] | Potency [5] | outcome [7] | Potency [8] | Potency [9] | outcome [10] | Potency [11] | outcome [12] | outcome [13] | max response [14] -16.7% and 1.44% and -0.523% | Potency [15] | Potency [16] | outcome [17] | Potency [18] | Potency [19]
